The list is a sample of the results.
aSyn 5UTR act: Activators via SNCA 5'UTR binding, MLPCN. alpha-synuclein 5'UTR reporter, activators screen. activity score, % (tested at 7.5 µM), hits read low. hit rate 7.1% among 300,000. AID 1814, 2009; in the data active = activity score below about -60%
The depositor's hits bear a star.

SMILES | aSyn 5UTR act
Oc1ccc(Br)cc1C1Nc2ccccc2S1 (stereo not given) | -84*
CCCCn1cnc2c(cnn2-c2ccc(Cl)cc2)c1=O | -109*
O=C(NC(=S)Nc1ccc2c(c1)OCO2)c1ccccc1 | -199*
CC(=O)NC(=S)Nc1ccc(NC(=O)COc2ccc(Cl)cc2Cl)cc1 | -62*
Cc1ccc(NC(=S)Nc2ccccn2)cc1C | -112*
CCC(CC)C(=O)Nc1cccc(C(=O)NCCc2ccccc2)c1 | -64*
CCOC(=O)C1=NN(c2ccc(Cl)cc2)C(=O)C1 | -144*
FC(F)(F)c1cc(Cl)c2nc(-c3ccccc3)cn2c1 | -80*
CC(C)(C)NC(=O)CCCSc1nc2ccccc2s1 | -133*
COCCNC(=O)c1c[nH]c2ccc(S(=O)(=O)N3CCc4ccccc43)cc2c1=O | 61
COc1cc2[nH]c(C(=O)N3CCc4ccccc43)cc2c(OC)c1OC | -93*
Clc1ccc(/C=N/Nc2nnc(Cl)c3ccccc23)cc1 | -165*
CCc1ccc(-c2cc(C(=O)NCc3ccccn3)c3ccccc3n2)cc1 | -227*
COc1ccc2c(/C=N/Nc3ccc(C(=O)O)cc3)c[nH]c2c1 | -135*
CCOC(=O)c1csc(-c2ccc([N+](=O)[O-])cc2)n1 | -67*
O=C(N=C1c2ccccc2CN1c1ccc(F)cc1)c1ccc(Cl)nc1 | -94*
Nc1nnc(/C=C/c2ccccc2Cl)s1 | -81*
O=C1CN(c2nc(-c3cccnc3)nc3scc(-c4ccccc4)c23)CCN1 | -90*
Cc1ccc(S(=O)(=O)Nc2cccc3cccnc23)cc1 | 63
CCOc1c(Cl)cc(C(=O)Nc2cccc(C(=O)O)c2)cc1Cl | -80*
COc1cc2ccccc2cc1C(=O)NCC(c1cccs1)N(C)C (stereo not given) | -106*
C/C(=N\NC(=O)c1cccc(Cl)c1)C1C(=O)c2ccccc2C1=O | -120*
CC(C)(C)C(=O)Nc1ccc(NC(=O)c2ccco2)nc1 | 102
O=C(Nc1ccc(-c2noc(CCc3ccccc3)n2)cc1)c1cccnc1 | -67*
CC(C)C(=O)Nc1cccc(NC(=O)c2cc3ccccc3o2)c1 | -108*
SMILES | aSyn 5UTR act
C=CCc1ccc(OCC(O)COCC)c(OC)c1 (stereo not given) | -76*
Cc1ccc2cc(NC(=O)c3ccccc3)ccc2n1 | -85*
Nc1c(C(=O)Nc2cccc(F)c2)nnn1-c1ccc2c(c1)OCCO2 | -101*
Cc1ccc(NC(=O)CCCC2CCCCC2)c(O)c1 | -150*
Cn1/c(=N/NC(=O)c2ccccc2Br)sc2ccccc21 | -75*
COc1ccccc1/C=C/C(=O)c1ccc(Cl)cc1 | -62*
O=C(c1ccccc1)c1ccc2nc(-c3ccc(NC(=O)c4ccccc4F)cc3)[nH]c2c1 | -101*
CCOc1ccc(C(=O)NC(=S)Nc2cccnc2)cc1 | -135*
Cc1cc(NC(=O)Nc2ccccc2F)ccc1Br | -243*
CCCc1cc(NC(=O)CCl)n(-c2ccccc2)n1 | -79*
O=C(Nc1ccccc1Cl)c1ccc2nc(N3CCOCC3)sc2c1 | -99*
Cc1onc(-c2c(Cl)cccc2Cl)c1C(=O)Nc1nc(C(C)(C)C)cs1 | 80
Cn1c(O)c(N=Nc2ccc(F)cc2)c2ccccc21 | -62*
Cc1ccc(-c2nc(C#N)c(NCCc3ccccn3)o2)cc1 | -151*
CN(C)/C=N/C(=S)Nc1ccc(Cl)c(Cl)c1 | -66*
CN(C)CCNC(=O)c1cc2sc3ccccc3c2s1 | -127*
O=[N+]([O-])c1ccccc1S(=O)(=O)c1ccccc1[N+](=O)[O-] | -62*
Cc1sc(NC(=O)c2oc3ccccc3c2C)c(C#N)c1C | -107*
Cc1ccc(C(=O)/C=C/c2ccc(-c3ccc(C)cc3)o2)cc1 | -73*
CCCNC(=O)c1ccc2c(=O)c(O)c(-c3ccsc3)[nH]c2c1 | 87
c1ccn2cc(CSC3=NCCS3)nc2c1 | -118*
COc1cc(O)oc1C=Nc1ccc(C(=O)O)cc1 | -91*
CCCc1nnc(-c2ccc(OC)cc2)o1 | -67*
CCOC(=O)c1ccc(-c2ccc(/C=N/NC(=O)CN(c3ccccc3Br)S(C)(=O)=O)o2)cc1 | -140*
COc1ccc(-c2nnc(NC(=O)c3ccc4c(c3)OCCO4)o2)cc1 | 105
SMILES | aSyn 5UTR act
CN(C)c1ccc(/C=C/c2nc3ccccc3c(=O)[nH]2)cc1 | 87
Cc1nnc(SCCC(=O)Nc2nc(-c3ccccc3)ns2)s1 | -86*
Cc1ccc(NC(=O)c2ccc(F)cc2F)cc1 | -195*
CCCCN1C=CC(=C2C(=O)c3ccccc3C2=O)C=C1 | 98
COc1cc2ccccc2cc1C(=O)N/N=C/c1ccc2c(c1)OCO2 | -163*
COC(=O)c1ccc(NC(=O)c2cc3sccc3n2C)cc1 | -79*
COc1ccc(OC)c(Nc2c3c(nc4ccccc24)CCC3)c1 | 106
Cc1cc2c(cc1C)CN(c1ccccc1)C2 | -90*
COc1ccc2oc(=O)c(-c3csc(Nc4ccc(O)cc4)n3)cc2c1 | -70*
CC(C)c1ccc(NC(=O)c2sccc2-n2cccc2)cc1 | -146*
O=c1c2ccccc2c(C=Nc2ccc(O)cc2)c(O)n1Cc1ccccc1 | -111*
CC1=C(C(=O)Nc2ccccn2)C(c2ccc(Br)cc2)NC(=S)N1 (stereo not given) | -106*
O=[N+]([O-])c1cc(/C=N\Nc2ccccn2)ccc1Cl | -91*
Cc1cc2c3c(ccc(C)c3n1)N=CN2c1ccccc1 | 54
O=C1/C(=C/C=C/c2ccco2)SC(=S)N1c1ccc(O)cc1 | -78*
Cc1ccc(N2C(=O)[C@@H]3Cc4ccccc4CN3C2=O)cc1 | -71*
Fc1cccc(CSc2nc3ccncc3[nH]2)c1 | -80*
COc1ccc(C(=O)COc2ccc(F)cc2)c(O)c1 | -119*
C=C(C)CSc1nc2nc(C)c(Br)cc2[nH]1 | -73*
O=C(COC(=O)c1cccs1)c1ccc2c(c1)OCCO2 | -176*
O=C(CCc1nnc(C2(c3ccc(Cl)cc3)CCC2)o1)N1CCCC1 | -72*
CC(C)N1C(=O)CC(Nc2ccc(N3CCOCC3)cc2)C1=O (stereo not given) | -145*
COc1ccccc1C(=O)NNC(=S)NC(=O)c1cc(OC)c(OC)c(OC)c1 | 73
CC(C)CSc1nnc2c3ccccc3n(C)c2n1 | -75*
CCn1c(SCc2nc3ccccc3[nH]2)nnc1-c1cnccn1 | -90*
SMILES | aSyn 5UTR act
CCCCc1nc2cc(C(=O)N3CCCC3)ccc2o1 | -90*
Cn1nc(-c2ccccc2)cc1NC(=O)C1CCCCC1 | -70*
Cc1ccc(-c2nc(N)n(C(=O)c3cccnc3)n2)cc1 | -77*
Cc1ccc(NC(=O)c2cc3c(s2)CCCC3)cc1 | -193*
Fc1ccc(Nc2ccc(-c3ccc(F)cc3)nn2)cc1 | -161*
Cc1ccc(/C=C/C(=O)Nc2ccccc2C(N)=O)cc1 | -86*
CCOC(=O)c1c2c(n(C)c1C)C(=O)C(=O)c1ccc(Br)cc1-2 | 110
O=[N+]([O-])c1cc(/C=N/n2cnnc2)ccc1N1CCCC1 | 65
O=C(NC1CCCCC1)N1CCc2ccccc21 | -111*
Cc1nn(-c2ccccc2)c(N)c1-c1ccccc1 | -72*
Cc1nn(-c2ccc(N3CCCCC3)nn2)c(C)c1CCC(=O)Nc1cccc(F)c1 | -120*
CCOC(=O)c1ccc(NC(=O)c2cnccn2)cc1 | -67*
CCn1c(C(=O)NC2CCC(C)CC2)cc2sccc21 (stereo not given) | -87*
C/C(=N\Nc1ccccn1)c1ccc(N2CCOCC2)cc1 | -156*
Cc1ccc2c(c1)COc1c3ccc(C(=O)NC(C)C)cc3nn1-2 | -204*
CCCC1CC(=O)OC1(C)C(=O)CSc1n[nH]c(-c2ccccc2)n1 (stereo not given) | -66*
